Compound activity (PubChem BioAssay)
IL2 activator: qHTS of IL-2 Activators | IL-2 activation reporter assay, cell-based qHTS; stimulated with anti-CD3/CD4/CD28 beads; in transgenic mouse T cells | activation, % (series mostly up to about 46 µM) | 0.065% of 360,000 active; in the data active = activation above about 50%; inconclusive = mostly about 30% to 49%; note: 0% is about no effect
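Readout is EGFP and DsRed signal by fluorescent plate cytometry after 18 h at 37 degrees C. Transgenic mouse T cells (750/well) received compound for 60 min before bead stimulation (anti-CD3, anti-CD4, anti-CD28); memory T cells served as non-tolerant control.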
Nrf2 ARE act: qHTS of Nrf2 Activators; Potency, µM (top dose mostly 46.1 µM), for inactives: top-dose activation, most hits filed as activators; AREc32 ARE-luciferase reporter (MCF7-derived line), luminescence, 24 h; AID 624171, 2012; 0.31% of 410,000 active; note: potency is the fitted concentration of half-maximal effect; % of control where 0% means no effect; nearly all actives have a fitted effect of over 65% in size
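AREc32 cells carrying an ARE-driven firefly luciferase reporter were seeded at 1000 cells/well in OPTI-MEM with 5% FBS, then exposed to compound for 24 hr at 37 deg C. Luminescence was read with Steady-Glo after 30 min at RT.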
uPA generation: qHTS for Inhibitors of Cell Surface uPA Generation; cell surface uPA generation assay, qHTS; Potency, µM (doses to about 38.3 µM), for the others: at the highest dose activity change, negative = inhibition, actives largely listed as inhibitors; 0.31% of 330,000 active; active = well fitted inhibition curve with a large enough effect; inconclusive = small, poorly fitted or top-dose-only effect; inactive = no such curve, though single readings can be large or run the other way; tested in mouse RAW 264.7 cells; note: potency is the fitted concentration of half-maximal effect; % is set by controls: 0 for no effect and ±100 for the full control effect; nearly all actives have a fitted effect of over 55% in size
a7 integrin act: qHTS for Activators of Integrin-Mediated Alleviation for Muscular Dystrophy; alpha7betagal myoblasts, beta-gal FDG fluorescence, 48 h; Potency, µM (titrated, usually from 38.3 µM), inactives show top-dose activation, actives largely listed as activators; 0.064% of 350,000 active;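 note: potency is the fitted concentration of half-maximal effect; 100% = response of the positive control SU9516; nearly all actives have a fitted effect of over 60% in size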
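alpha7betagal+/- myoblasts (passage 13, 250/well) treated 48 h at 37C with compounds at 1:260 dilution of DMSO stock. Lysed, then beta-galactosidase activity read as FDG fluorescence (ex 480/em 540) after 30 min, with pre-read for autofluorescence.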
12-LOX inh: Primary qHTS assay for inhibitors of human arachidonate 12S-lipoxygenase (ALOX12): Round 2. 1.1% of 580,000 active. Potency, µM (series often up to 108 µM), for the others: at the highest dose activity change, negative = inhibition, usual class: inhibitors. purified 12hLO, xylenol orange hydroperoxide absorbance. Polyunsaturated fatty acid lipoxygenase ALOX12 (Homo sapiens), P18054; note: potency is the fitted concentration of half-maximal effect; % is set by controls: 0 for no effect and ±100 for the full control effect
Target sequence (P18054 whole entry, looked up): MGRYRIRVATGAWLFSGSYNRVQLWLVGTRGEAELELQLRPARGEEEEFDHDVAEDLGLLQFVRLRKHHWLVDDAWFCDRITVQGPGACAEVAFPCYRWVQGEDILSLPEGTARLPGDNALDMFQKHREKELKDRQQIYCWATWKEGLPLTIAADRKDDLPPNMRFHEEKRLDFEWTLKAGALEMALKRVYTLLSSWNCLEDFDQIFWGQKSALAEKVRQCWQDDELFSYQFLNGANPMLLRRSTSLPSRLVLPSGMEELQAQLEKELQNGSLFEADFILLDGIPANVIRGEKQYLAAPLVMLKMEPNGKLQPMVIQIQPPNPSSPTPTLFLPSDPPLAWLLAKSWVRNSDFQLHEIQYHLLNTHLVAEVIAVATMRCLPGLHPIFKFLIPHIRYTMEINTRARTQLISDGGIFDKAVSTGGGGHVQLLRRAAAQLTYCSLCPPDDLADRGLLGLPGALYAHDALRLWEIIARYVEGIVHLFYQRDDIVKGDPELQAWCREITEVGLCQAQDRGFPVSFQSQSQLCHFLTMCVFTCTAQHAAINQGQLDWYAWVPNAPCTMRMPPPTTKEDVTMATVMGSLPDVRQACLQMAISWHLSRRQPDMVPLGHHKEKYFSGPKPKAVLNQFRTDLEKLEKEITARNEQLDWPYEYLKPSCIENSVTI
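Purified human 12hLO at 150 nM in 25 mM Hepes, 0.01% Triton X-100, pH 7.0, preincubated 15 min at room temperature with compound. Reaction started with 40 uM arachidonic acid, 30 min at room temperature. Hydroperoxide measured by Fe-xylenol orange, 573/405 nm absorbance ratio.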
An asterisk follows results filed as active; i = inactive; ? = inconclusive; . = no result shown; ! = repeats disagree; [ ] = remark or other dose. Only some compounds are listed: those with a hit (about 1.5% of all), similar ones and a draw of the others. Unless noted, calls come from the whole dose curve; as a rule, active = well fitted curve in the direction sought with a large enough effect; inconclusive = small, poorly fitted or top-dose-only effect, or another doubt; inactive = no such curve, though single readings can be large; an effect the other way counts as inactive or inconclusive.

SMILES	IL2 activator	Nrf2 ARE act	uPA generation	a7 integrin act	12-LOX inh
COc1ccc(C)cc1NC(=O)C(c1ccccc1)N1CCN(CC(=O)N2CCOCC2)CC1 (configuration not stated)	-3.6	-0.2%	6.1%	1.2%	1.0%
CNC(=O)c1ccc(-c2nc(CN3CCN(C(=O)Nc4ccc(C)c(Cl)c4)CC3)c(C)o2)cc1	.	.	.	.	-2.8%
N#C/C(=C/c1cccc(C#N)c1)C(=O)c1c[nH]c2cc(F)ccc12	.	.	.	.	11.2µM*
O=C(Nc1ccccc1O)c1ccc(NC(=O)C2CC2)cc1	-3.8	?	-6.3%	3.0%	23.9%
O=C(CCc1ccsc1)N(Cc1ccncc1)C1CC1	.	.	.	.	6.3%
Oc1cccc(C=NNc2ccccn2)c1	-2.0	12.6µM*	4.9%	17.8%	-5.8%
Cc1ccc(S(=O)(=O)NC[C@H]2O[C@@H](CO)[C@@H](O)[C@H]2N2CCN(c3ncccn3)CC2)cc1	.	.	.	.	15.8µM*
COc1ccc2nc(N3C(=O)C(O)=C(C(=O)c4ccco4)C3c3ccc(OC)c(OC)c3)sc2c1 (configuration not stated)	-1.0	3.2%	.	0.0%	39.8µM*
O=S(=O)(Nc1nc2ccccc2nc1NC1CCCCC1)c1ccc(F)cc1	.	.	.	.	0.631µM*
FC(F)(F)c1ccccc1Cc1c(-c2ccco2)nc2ccc(Br)cn12	-0.9	?	.	.	35.5µM*
CC1(C)CC(N2CCCC2)=CC(=[N+]2CCCC2)C1	-4.3	-1.4%	?	-13.0%	39.8µM*
CSc1oc(-c2ccco2)nc1S(=O)(=O)c1ccccc1	0.2	9.4%	-16.4%	-13.5%	35.5µM*
NC(=O)c1ccc(-n2nnnc2SCC(=O)c2ccc(O)c(O)c2)cc1	2.9	2.8%	-3.2%	16.6%	?
CC1Oc2ccc(NC(=O)c3ccccc3F)cc2CN(C2CCCc3ccccc32)C1=O (configuration not stated)	.	.	.	.	46.0%
Cc1ccc(N2C(=O)/C(=C/c3ccco3)SC2=S)cc1	2.3	19.8%	-0.5%	-13.7%	17.8µM*
CS(=O)(=O)n1nc(OC(=O)c2cccc3ccccc23)cc1N	0.5	14.1µM*	-4.1%	-1.2%	0.0%
CCC(C)NC(=O)CSc1nnc(C(=O)Nc2ccc(C)cc2)s1 (configuration not stated)	.	.	.	.	-1.4%
COc1cc2c(cc1OC)CN(C(=O)/C=C/c1cccs1)CC2	-0.4	0.9%	3.16µM*	-17.9%	?
CCN1C(=O)/C(=C/C=C2/SCCN2C)SC1=S	-0.8	2.6%	-1.0%	17.2%	4.9%
CSc1nc(N)n2nc(-c3ccccc3)cc2n1	-0.5	7.94µM*	-10.8%	-12.2%	i
Cc1cc(C)n(CC(=O)N2CCOCC(CO)C2)c(=O)n1 (configuration not stated)	.	.	.	.	15.6%
CCC(=O)N(C1CCOCC1)C1CCN(Cc2cccc(Br)c2)CC1	.	.	.	.	18.6%
CC1CC1c1ccc(/C=C/C(=O)N(Cc2ccccc2)C2CC2)o1 (configuration not stated)	.	.	.	.	8.91µM*
O=C(c1ccccc1F)N1CCc2nc(C3CC3)nc(-c3ccc(Cl)cc3)c2C1	.	.	.	.	44.7µM*
O=C(Nc1cccc(-c2nc3cc(Cl)ccc3o2)c1)c1ccc([N+](=O)[O-])o1	.	.	.	.	-16.2%
SMILES	IL2 activator	Nrf2 ARE act	uPA generation	a7 integrin act	12-LOX inh
Cc1ccccc1[C@@H]1CN(C(=O)CCC(=O)NC2CCCC2)C[C@H]1C(=O)O	.	.	.	.	-15.9%
Cc1cc(NC(=O)CSc2nnc(-c3ccncc3)n2C2CC2)no1	.	.	.	.	3.3%
Cc1nc2c(OCc3ccccc3)cccn2c1N(C)C(=O)C1CCCCC1	0.3	-0.3%[9.22 µM]	.	.	50.1µM*
Cc1ccc(CN2CCN(C(=O)c3cccc4ccccc34)CC2)cc1	-5.3	2.2%	-1.6%	-2.2%	1.26µM*
O=C(N[C@@H]1CN(Cc2ccc3cc[nH]c3c2)C[C@H]1CO)c1ccccc1	.	.	.	.	28.2µM*
CC1CN(c2sc(S(C)(=O)=O)nc2S(=O)(=O)c2ccc(Cl)cc2)CC(C)O1 (configuration not stated)	-2.7	?	-10.5%	-46.7%	24.7%
CCCn1nc(C)cc1CN(C)c1ccc(NC(=O)c2ccc(OC)cc2)cc1C(=O)O	.	.	.	.	4.47µM*
CCOC(=O)c1ccc(N2C(=O)c3n[nH]c(-c4ccco4)c3C2c2ccc(C(=O)OC)cc2)cc1 (configuration not stated)	.	-0.1%	.	.	?
Cc1cccc(/C=N/n2c(COc3ccccc3)n[nH]c2=S)c1	0.1	-0.1%	-4.2%	-12.9%	39.8µM*
COC1CN(c2ccc(C)cc2)C12CCN(C(=O)c1ccnn1C)CC2 (configuration not stated)	.	.	.	.	23.5%
O=c1oc2c(F)cc(F)cc2cc1S(=O)(=O)c1ccc(F)cc1	.	10µM*	.	.	-12.8%
Cc1ccc(C2Cn3cnc(C(=O)N4CCC(C(=O)NC5CCCC5)CC4)c3CO2)cc1 (configuration not stated)	.	.	.	.	32.7%
Cc1cccc2[nH]cc(C(=O)/C(C#N)=C\c3ccc(C#N)cc3)c12	.	.	.	.	-55.0%
O=C(NC1CCCCC1)N1Cc2[nH]cnc2C[C@H]1c1nc(-c2ccncc2)no1	.	.	.	.	12.6µM*
CC(=O)NC(C)c1cc(Cl)c2cccnc2c1O (configuration not stated)	-0.3	-1.2%	?	.	-15.0%
COC(=O)c1c(C)[nH]c(C(=O)N2CCCC2c2ccc3c(c2)OCCO3)c1C (configuration not stated)	.	.	.	.	-21.7%
COC(=O)c1sc2ncccc2c1OCc1c(Cl)cccc1Cl	-0.1	3.8%	-1.5%	16.5%	39.8µM*
Cn1c(SCC(=O)N/N=C/c2ccco2)nc2ccccc21	0.9	26.6%	1.0%	-26.4%	-1.1%
CC(C)CCCCCCNC(=S)Nc1ccc(S(=O)(=O)N2CCOCC2)cc1	-4.2	6.0%	?	-60.8%	50.1µM*
Cc1cc(-c2ccccc2)n2nc(N)nc2n1	-1.2	-0.1%	-0.5%	12.6µM*	17.4%
O=C(CNC(=O)C1CC(=O)N(c2ccc(F)cc2)C1)NCCc1c[nH]c2ccccc12 (configuration not stated)	.	.	.	.	-27.7%
Cc1cc(C)c2c(CC(=O)O)c(C)[nH]c2c1	-1.1	4.6%	-2.7%	4.9%	50.1µM*
COc1ccc(Nc2nc(-c3sc(C)nc3C)cs2)cc1	0.6	10.8%	?	0.0%	?
CC1(CNc2ccccc2)COc2ccc(C(=O)NCCc3ccccn3)cc2N1 (configuration not stated)	.	.	.	.	12.5%[176 µM]
CCc1cnc(C)nc1N1CCOC(c2ccc(Cl)cc2)C1 (configuration not stated)	.	.	.	.	37.3%
SMILES	IL2 activator	Nrf2 ARE act	uPA generation	a7 integrin act	12-LOX inh
CC(=O)Nc1cccc(C(=O)N2CCC(n3cc(-c4nc(C(C)C)no4)nn3)C2)c1 (configuration not stated)	.	.	.	.	-5.1%
CCc1noc(C)c1C(=O)Nc1nc(-c2cccs2)cs1	-2.3	?	-1.2%	1.0%	-25.7%
O=C(Nc1nc2c(s1)CN(Cc1ccccc1)CC2)C1CCC1	-0.4	4.1%	7.1%	-11.2%	1.2%
CCOc1ccc(C(=O)Nc2ccc3[nH]ncc3c2)cc1	0.4	-1.5%	5.01µM*	?	1.8%
O=C(CC[C@@H]1CNC(=O)[C@@H]2C[C@H](NC(=O)c3ccccc3)CN12)NCc1ccc(F)cc1	.	.	.	.	31.6µM*
O=[N+]([O-])c1ccc(NS(=O)(=O)c2ccc(I)s2)c([N+](=O)[O-])c1	.	.	.	.	15.8µM*
CC(C)(C)c1cc(C(F)(F)F)c(C#N)c(=O)[nH]1	-0.8	-0.6%	1.6%	6.6%	?
CCc1nnc(NS(=O)(=O)c2ccc(NC(=O)c3ccc(Cl)cc3)cc2)s1	0.6	-0.3%	3.8%	15.4%	-10.9%
